Bioassay records from PubChem.
Many of the other results were omitted from the sample, so hits are more common in it than they were.
APEX1 inh = blocks human APE1 abasic DNA cleavage; recombinant APE1, TAMRA/BHQ-2 abasic DNA cleavage fluorescence; Potency, µM (titrated, usually from 65.8 µM), for inactives: at the top dose activity change, negative = inhibition, most hits filed as inhibitors; 350,000 tested, 0.35% active; AID 2517;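 also: plate controls were vehicle for no effect and reference inhibitor for full effect; nearly all actives have a fitted effect of over 55% in size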
Target sequence (P27695 whole entry, looked up): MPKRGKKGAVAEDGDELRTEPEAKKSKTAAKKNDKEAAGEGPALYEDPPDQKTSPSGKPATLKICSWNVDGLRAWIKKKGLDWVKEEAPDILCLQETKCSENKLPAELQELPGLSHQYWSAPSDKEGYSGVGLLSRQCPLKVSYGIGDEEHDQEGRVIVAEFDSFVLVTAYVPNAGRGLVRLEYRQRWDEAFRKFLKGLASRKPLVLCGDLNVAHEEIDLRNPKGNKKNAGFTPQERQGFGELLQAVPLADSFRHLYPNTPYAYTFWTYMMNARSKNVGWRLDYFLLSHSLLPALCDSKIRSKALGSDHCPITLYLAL
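APE1 at 0.75 nM preincubated 15 min at room temperature with compound. Reaction then started with 50 nM double-stranded THF-abasic substrate labelled with TAMRA/BHQ-2, and 525/598 nm fluorescence read kinetically. Activity taken as third-minus-first read difference, normalized to DMSO and NSC13755 controls.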
BLM helicase inh = blocks DNA unwinding by human BLM helicase; AID 2528; Potency, µM (doses to about 56.1 µM), inactives show at the highest dose activity change, negative = inhibition, hits mostly inhibitors; P54132; recombinant BLM DNA unwinding, fluorescence dequenching; 350,000 tested, 0.2% active;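 also: plate controls were vehicle for no effect and no enzyme for full effect; nearly all actives have a fitted effect of over 35% in size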
JMJD2E inh = blocks human JMJD2E demethylase activity; 230,000 tested, 1.6% active; JMJD2E catalytic domain, FDH-coupled NADH fluorescence (FDH is formaldehyde dehydrogenase); B2RXH2; Potency, µM (doses to about 57.1 µM), for inactives: at the highest dose activity change, negative = inhibition, usual class: inhibitors; AID 2147; active = well fitted inhibition curve with a large enough effect, not every such curve was filed as active; inconclusive = small, poorly fitted or top-dose-only effect, or another doubt; inactive = no such curve, though single readings can be large or run the other way;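 also: 0% = wells with enzyme and -100% = buffer wells without enzyme; nearly all actives have a fitted effect of over 50% in size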
Target sequence (B2RXH2 1-337 limits assumed): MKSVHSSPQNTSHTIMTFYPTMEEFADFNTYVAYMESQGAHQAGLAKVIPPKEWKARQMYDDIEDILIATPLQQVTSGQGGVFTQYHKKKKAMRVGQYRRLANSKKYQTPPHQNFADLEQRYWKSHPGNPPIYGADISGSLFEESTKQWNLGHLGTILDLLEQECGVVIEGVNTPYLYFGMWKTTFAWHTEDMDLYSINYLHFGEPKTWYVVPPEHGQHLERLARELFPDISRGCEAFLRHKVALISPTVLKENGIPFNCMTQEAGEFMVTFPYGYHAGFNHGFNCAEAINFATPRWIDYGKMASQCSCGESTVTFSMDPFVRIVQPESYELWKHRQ
TDP1 block = TDP1 (human) enzyme inhibition; Q9NUW8; recombinant TDP1, AlphaScreen DNA substrate cleavage; Potency, µM (titrated, usually from 130 µM), inactives show at the top dose activity change, negative = inhibition, actives largely listed as inhibitors; 350,000 tested, 0.28% active; AID 485290; also: nearly all actives have a fitted effect of over 40% in size
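Here, a 5' biotin and 3' phosphotyrosine-FITC DNA oligonucleotide reports Tdp1 activity: intact substrate bridges AlphaScreen beads, while cleavage leaves a 3' phosphate and drops signal. All incubations at room temperature.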
GCN5L2 inh = blocks human GCN5L2 histone acetyltransferase | Potency, µM (top dose mostly 58.9 µM), without a hit: top-dose activity change, negative = inhibition, hits mostly inhibitors | 390,000 tested, 0.21% active | GCN5L2 HAT assay, ThioGlo1 CoA-SH fluorescence | AID 504327
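GCN5L2 (20 nM) in 50mM HEPES pH 7.5, 0.1mM EDTA, 0.01% Tween-20 preincubated 15 min with compounds at room temperature. Reaction started with H3(1-25) 75uM, acetyl-CoA 70uM, ThioGlo1 50uM; CoA-thiol fluorescence (Ex340/Em540) read at 0 and 20 min.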
RECQ1 inh-1 = RECQ1 (human) helicase inhibition; P46063; Potency, µM (series often up to 57.3 µM), for inactives: top-dose activity, negative = inhibition, hits mostly inhibitors; 240,000 tested, 0.54% active; AID 2549; RECQ1 DNA unwinding, red fluorescence kinetic read;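 also: plate controls were vehicle for no effect and no enzyme for full effect; nearly all actives have a fitted effect of over 30% in size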
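RECQ1T1 50 nM; forked duplex (20 bp + 30-nt ss tails) 200 nM, ATP 2 mM final; pH 8.0, 2 mM MgCl2, 2.5 ug/ml poly(dI-dC); 15 min compound preincubation; discontinuous kinetic read over 2 h at RT.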
RECQ1 inh conf = confirmation of human RECQ1 helicase inhibitors; shares compounds with RECQ1 inh-1; RECQ1 helicase DNA unwinding, fluorescence; 610 tested, 28% active; AID 2708; Potency, µM (doses to about 229 µM), for the others: top-dose activity change, negative = inhibition, actives largely listed as inhibitors; also: nearly all actives have a fitted effect of over 45% in size
RECQ1 ADP FP = displaces ADP in a fluorescence polarization counter-screen for RECQ1 hits; shares compounds with RECQ1 inh-1; ADP fluorescence polarization displacement counterscreen; Potency, µM (top dose mostly 228 µM), without a hit: top-dose activity change, negative = inhibition, most hits filed as inhibitors; 530 tested, 27% active; AID 2711; also: nearly all actives have a fitted effect of over 45% in size
RECQ1 inh-2 = blocks human RECQ1 DNA unwinding. shares compounds with RECQ1 inh-1. recombinant RECQ1 DNA unwinding, red fluorescence. Potency, µM (titrated, usually from 119 µM), for inactives: at the highest dose activity, negative = inhibition, usual class: inhibitors. 1,100 tested, 15% active. AID 504841; also: nearly all actives have a fitted effect of over 50% in size
Starred values were filed as active, the others as inactive; i = inactive; ? = inconclusive; · = not tested or not shown; ! = not active in a repeat; [ ] = remark or other dose. Unless noted, calls follow the shape of the dose curve; as a rule, active = well fitted curve in the direction sought with a large enough effect; inconclusive = small, poorly fitted or top-dose-only effect, or another doubt; inactive = no such curve, though single readings can be large; an effect the other way counts as inactive or inconclusive. Unless noted, % is scaled to controls: 0 for no effect and ±100 for the full control effect; potency is read from the fitted curve at half-maximal effect.

SMILES	APEX1 inh	BLM helicase inh	JMJD2E inh	TDP1 block	GCN5L2 inh	RECQ1 inh-1	RECQ1 inh-2	others
O=C(CSc1nnc(-c2ccncc2)n1Cc1ccco1)Nc1ccccc1Cl	-5%	-1%	3%	3%	10%	-14%	·
CCc1nc(Nc2ccc(N3CCN(C(C)=O)CC3)cc2)c2oc3ccccc3c2n1	?	-14%	?	15%	-22%	?	-17%
Cn1c(SCC(=O)N/N=C/c2ccccn2)nnc1-c1ccccc1	0%	2%	2%	0%	1%	-11%	·
Cc1ccc(N2C(=O)C3C(C2=O)C(C(=O)c2ccc(Cl)cc2)N2CCCC32)cc1 (stereo unspecified)	10%	-3%	?	10%	-14%	25µM*	-28%
N/C(=N\N=C\c1ccc(Cl)cc1)N/N=C/c1ccc(Cl)cc1	·	-2%	·	·	-10%	·	·
CC(C)(C)[C@@H]1C=C(C(=O)NCc2ccccc2)O[C@H](OCc2ccc(CO)cc2)C1	16%	-5%	-1%	4%	-7%	?	·	RECQ1 inh conf=6%[114 µM];RECQ1 ADP FP=?
COc1cc2cc3c(N)c(C(=O)NCc4ccco4)sc3nc2cc1OC	?	-24%	?	6%	-19%	?	?
Cn1nnnc1SCC1=C(C(=O)O)N2C(=O)C(NC(=O)Cn3nc(C(F)F)cc3C3CC3)C2SC1 (stereo unspecified)	-5%	-9%	-23%	·	-4%	-10%	·
COc1ccc(-c2csc(N3CCN(c4cc(C)nc5ccccc45)CC3)n2)cc1OC	?	-5%	?	5%	-12%	14µM*	-11%	RECQ1 inh conf=-3%[114 µM];RECQ1 ADP FP=?
Cc1nnc2ccc(-c3ccc(NC(=O)Cc4cccs4)cc3)nn12	?	-12%	?	·	3%	32µM*	-29%
COc1ccccc1NC(=S)NC(=O)/C=C/c1ccco1	?	-19%	?	0%	-8%	?	?
Cc1cc2nc3ccc(=[N+](C)C)cc-3sc2cc1N	?	16µM*	14µM*	?	-12%	16µM*	16µM*	RECQ1 inh conf=3.5µM*;RECQ1 ADP FP=7.1µM*
Cc1cc(/C=C2\C(=N)N3N=C(c4ccco4)SC3=NC2=O)c(C)n1Cc1ccccc1	-5%	-24%	?	8%	?	?	?
Cc1cc2c(cc1S(=O)(=O)NCc1ccccc1Cl)OCC(=O)N2	·	0%	·	0%	-12%	·	·
COc1ccc(Cc2nnc(NCCO)[nH]c2=O)cc1	2%	-3%	·	1%	1%	·	·
O=C(Cc1ccccc1)Nc1sc2c(c1C(=O)Nc1cccc(Cl)c1)CCCC2	·	·	·	0%	·	·	·
COc1ccc(NC(=O)c2ccc(CNS(=O)(=O)c3cccc(OC)c3)cc2)cc1	-5%	-4%	-2%	3%	-8%	35µM*	0%
CN(C)CCC=C1c2ccccc2C(C)(C)c2ccccc21	·	-4%	·	·	-1%	·	·
CC(=O)N(C)/C=C1\Sc2ccccc2C1=O	0%	-2%	-5%	-8%	?	?	-15%
Cc1ccc(S(=O)(=O)c2c(N)n(-c3ccccc3)c3nc4ccccc4nc23)cc1	?	-8%	?	-9%	-13%	-13%	·
CC(C)c1ccc(Nc2nc(Nc3ccc(Cl)cc3)nc(N3CCOCC3)n2)cc1	·	·	·	0%	·	·	·	RECQ1 inh conf=-14%[69.1 µM]
Cc1ccc(C)c(-c2nc3ccc(N)cc3[nH]2)c1	0%	-6%	?	7%	?	?	·	RECQ1 inh conf=16%[114 µM];RECQ1 ADP FP=?
O=C1Nc2ccccc2SC(c2ccccc2)C1O (stereo unspecified)	?	-8%	?	?	-22%	32µM*	?
O=C(O)CCCCCn1c(SCc2cc(=O)n3cc(Cl)ccc3n2)nc2ccsc2c1=O	6%	-6%	-6%	-5%	5%	-1%	·	RECQ1 inh conf=?;RECQ1 ADP FP=?
CCc1ccc(-n2c(SCC(=O)N3Cc4ccccc4CC3C(=O)O)nnc2-c2ccncc2)cc1 (stereo unspecified)	-3%	0%	?	·	1%	i	·	RECQ1 inh conf=20%;RECQ1 ADP FP=-6%
SMILES	APEX1 inh	BLM helicase inh	JMJD2E inh	TDP1 block	GCN5L2 inh	RECQ1 inh-1	RECQ1 inh-2	others
COc1ccc(C2N(Cc3ccccc3)C(=O)c3ccccc3N2C)cc1COc1ccc(NC(C)=O)cc1 (stereo unspecified)	·	·	·	-10%	·	·	·
O=C1CSC(=S)N1/N=C/c1ccc(O)c(O)c1O	0.35µM*	?	2.2µM*	?	?	2.2µM*	·	RECQ1 inh conf=?
CC(=O)c1ccccc1S(=O)(=O)N1CCN(c2nc(-c3cccs3)nc3ccccc23)CC1	·	·	·	3%	·	·	·
CC1=C(C(=O)OC2CCCC2)C(c2cccc(Cl)c2Cl)CC(=O)N1 (stereo unspecified)	·	-5%	·	2%	-5%	·	·
O=C1c2cccc([N+](=O)[O-])c2C(=O)N1CCO	10%	-8%	4%	5%	-12%	-3%	·
COc1ccc(NC(=O)c2ccc(OCc3c(C)noc3C)c(OC)c2)cn1	-1%	-1%	-6%	5%	3%	-4%	·	RECQ1 inh conf=-14%;RECQ1 ADP FP=112µM*
CC(C)[C@@H](CC(=O)N[C@@H]1CCCC[C@H]1C(=O)N[C@H](CC(=O)N[C@@H](CCC(=O)O)CC(=O)O)Cc1c[nH]c2ccccc12)NC(=O)C[C@H](Cc1ccccc1)NC(=O)[C@@H]1CCCC[C@H]1N	0%	4%	-5%	6%	·	-6%	·
Cc1cc(C(=O)O)c(C)n1-c1ccccc1	-3%	-3%	8%	7%	?	i	·
CN1CCN(S(=O)(=O)c2ccc(NC(=S)NC(=O)C3CCCCC3)cc2)CC1	-3%	-2%	-5%	3%	-2%	?	-17%
c1c[nH]c(CNc2ncnc3ccc(-c4ccc5c(c4)OCO5)cc23)n1	·	·	·	-19%	·	·	·
